Experiments:
Details in all cases: concentration: 1 μM, replicates: in singlicate; n = 1
DCAMKL2 = system: T1, DCAMKL2
T1 construct: gene DCLK2

DCAMKL3 = system: T2, DCAMKL3
T2 construct: gene DCLK3

DDR1 = system: DDR1
DDR2 = system: DDR2
DLK = system: T3, DLK
T3 construct: gene MAP3K12

DMPK2 = system: T4, DMPK2
T4 construct: gene CDC42BPG

DMPK = system: DMPK
DRAK1 = system: T5, DRAK1
T5 construct: gene STK17A

DRAK2 = system: T6, DRAK2
T6 construct: gene STK17B

DYRK1A = system: DYRK1A
DYRK1B = system: DYRK1B
DYRK2 = system: DYRK2
EGFR = system: EGFR
EIF2AK1 = system: EIF2AK1
EPHA1 = system: EPHA1
EPHA2 = system: EPHA2
EPHA3 = system: EPHA3
EPHA4 = system: EPHA4
EPHA5 = system: EPHA5
EPHA6 = system: EPHA6
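Also: KINOMEscan kinase panel screen.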

SMILES | %Inh (DCAMKL2) | %Inh (DCAMKL3) | %Inh (DDR1) | %Inh (DDR2) | %Inh (DLK) | %Inh (DMPK2) | %Inh (DMPK) | %Inh (DRAK1) | %Inh (DRAK2) | %Inh (DYRK1A) | %Inh (DYRK1B) | %Inh (DYRK2) | %Inh (EGFR) | %Inh (EIF2AK1) | %Inh (EPHA1) | %Inh (EPHA2) | %Inh (EPHA3) | %Inh (EPHA4) | %Inh (EPHA5) | %Inh (EPHA6)
CN1CCN(CCCNc2nccc(-c3c(-c4ccc(F)cc4)nn4cc(C(F)(F)F)ccc34)n2)CC1 [GW621581] | 0% | 25% | 100% | 81% | 16% | 0% | 0% | 33% | 0% | 5% | 0% | 4% | 23% | 0% | 42% | 0% | 0% | 1% | 0% | 8%
Clc1ccc(-c2nn3ncccc3c2-c2ccnc(Nc3ccc4c(c3)OCCO4)n2)cc1 [GW829116] | 0% | 0% | 98.5% | 95.9% | 0% | 92.9% | 0% | 0% | 0% | 0% | 0% | 0% | 84% | 0% | 0% | 0% | 0% | 12% | 19% | 34%
COc1ccc(Nc2nccc(NCCNC(=O)c3cc4ccccc4s3)n2)cc1 [GSK1379896] | 0% | 0% | 0% | 15% | 0% | 0% | 0% | 0% | 0% | 0% | 0% | 5% | 19% | 0% | 0% | 8% | 0% | 0% | 0% | 0%
CSc1cccc2c(-c3ccncn3)c(-c3ccc(F)cc3)nn12 [GW514786] | 20% | 0% | 78% | 63% | 24% | 59% | 13% | 0% | 0% | 18% | 0% | 12% | 70% | 0% | 18% | 7% | 0% | 0% | 0% | 0%
Nc1ncnc2c1nc(-c1ccccc1)n2-c1ccccc1 [SKF-97293] | 0% | 3% | 6% | 41% | 23% | 0% | 6% | 0% | 0% | 6% | 6% | 25% | 7% | 20% | 22% | 0% | 0% | 30% | 13% | 28%
O=C(Nc1cccc(-c2nn3ccccc3c2-c2ccnc(Nc3cccc(F)c3)n2)c1)c1c(F)ccc(F)c1Cl [GSK357952] | 7% | 1% | 100% | 82% | 3% | 19% | 0% | 3% | 0% | 6% | 0% | 11% | 100% | 39% | 5% | 0% | 0% | 25% | 0% | 15%
Cl.c1ccc(-c2ccc3c(Nc4ccc5[nH]ncc5c4)ccnc3c2)nc1 [GW440137] | 0% | 0% | 67% | 3% | 1% | 6% | 0% | 0% | 6% | 21% | 31% | 26% | 66% | 0% | 32% | 0% | 7% | 2% | 0% | 28%
CC(=O)N1CCN(c2ccc(Nc3nccc(-c4sc(C(C)C)nc4-c4cccc(NS(=O)(=O)c5cccc(Cl)c5)c4)n3)cn2)CC1 [GSK1660437] | 19% | 52% | 98.2% | 40% | 23% | 0% | 0% | 0% | 0% | 0% | 0% | 11% | 86% | 19% | 71% | 3% | 0% | 0% | 99.6% | 32%
O=C(Nc1cccc(Oc2ccc3nc(NC(=O)C4CC4)cn3n2)c1)c1ccccc1C(F)(F)F | 0% | 0% | 98.9% | 88% | 7% | 17% | 0% | 0% | 21% | 12% | 12% | 0% | 82% | 0% | 35% | 29% | 3% | 28% | 0% | 16%
NCCCC(NC(=O)c1cc(Br)c(-c2ccnc3[nH]ccc23)s1)c1ccccc1.O=C(O)C(F)(F)F.O=C(O)C(F)(F)F (stereo not drawn) [GSK1287544] | 3% | 0% | 0% | 2% | 17% | 94.2% | 28% | 61% | 0% | 48% | 22% | 37% | 4% | 0% | 6% | 0% | 0% | 11% | 5% | 18%
Nc1ncc(-c2cccnc2)c2scc(-c3ccc4c(c3)CCN4C(=O)Cc3ccccc3)c12 [GSK683281] | 1% | 34% | 63% | 0% | 6% | 72% | 4% | 1% | 0% | 23% | 27% | 24% | 16% | 25% | 13% | 8% | 0% | 7% | 0% | 11%
Cn1cc(-c2ccc3c(c2)CCN3C(=O)Cc2cccc(F)c2)c2c(N)ncnc21 [GSK2603358] | 0% | 32% | 69% | 30% | 22% | 50% | 0% | 0% | 0% | 15% | 1% | 4% | 35% | 87% | 16% | 0% | 0% | 7% | 0% | 15%
CCn1c(-c2nonc2N)nc2c(C#CC(C)(C)O)nc(OC[C@H](N)c3ccccc3)cc21 [GSK943949] | 0% | 19% | 4% | 12% | 0% | 0% | 0% | 13% | 19% | 4% | 0% | 9% | 12% | 0% | 2% | 5% | 0% | 0% | 0% | 0%
COc1cccc(C(=O)Nc2cccc(Oc3ccc4nc(NC(=O)C5CC5)cn4n3)c2)c1 | 17% | 49% | 100% | 99.7% | 18% | 27% | 0% | 0% | 24% | 0% | 19% | 9% | 78% | 0% | 42% | 98.7% | 62% | 79% | 57% | 68%
CN(c1ccc(NC(=O)Nc2cc(C(F)(F)F)ccc2F)cc1)c1ccnc(Nc2ccc(S(N)(=O)=O)cc2)n1 [GW809893] | 2% | 6% | 97.6% | 93.9% | 14% | 9% | 0% | 0% | 18% | 17% | 10% | 14% | 4% | 10% | 97.4% | 96.1% | 78% | 96.9% | 97.5% | 98.5%
